A selection: hits, their analogues and other compounds. The true share with any hit is near 11%.
G9a inh: G9a (human) methyltransferase inhibition | Potency, µM (doses to about 102 µM), for the others: at the highest dose activity, negative = inhibition, actives largely listed as inhibitors | 350,000 tested, 8.8% active | G9a H3K9 monomethylation, AlphaScreen, 2 h; also: % is scaled to controls: 0 for no effect and ±100 for the full control effect; nearly all actives have a fitted effect of over 75% in size
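Readings reflect AlphaScreen signal from monomethyl-H3K9 antibody detection. HMT at 20 nM; substrate b-H3K9 500 nM; cofactor SAM 20 uM; 2 h RT reaction; compounds tested as titrations in qHTS with 15 min preincubation.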
BAZ2B block: inhibitors of human BAZ2B bromodomain; Potency, µM (top dose mostly 114 µM), for inactives: top-dose activity change, negative = inhibition, most hits filed as inhibitors; AlphaScreen BAZ2B-H3K14Ac peptide displacement; AID 504333; Q9UIF8; 360,000 tested, 4.4% active; also: % is scaled to controls: 0 for no effect and ±100 for the full control effect; nearly all actives have a fitted effect of over 60% in size
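BAZ2B 50 nM plus b-H3(5-23)K14Ac 50 nM, PBS pH 7.4/0.01% Tween-20, 30 min RT; compound added (max 110 uM), 30 min RT; streptavidin donor/Ni-chelate acceptor beads 10 ug/mL final, 20 min dark; AlphaScreen read.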
L3MBTL1 block: blocks human L3MBTL1; 230,000 tested, 0.66% active; AlphaScreen L3MBTL1–H3K9me1 peptide binding; Potency, µM (highest dose often 57.1 µM), for inactives: top-dose activity, negative = inhibition, usual class: inhibitors; AID 485360; Q9Y468; also: % is scaled to controls: 0 for no effect and ±100 for the full control effect; nearly all actives have a fitted effect of over 60% in size
Target sequence (Q9Y468 whole entry, looked up): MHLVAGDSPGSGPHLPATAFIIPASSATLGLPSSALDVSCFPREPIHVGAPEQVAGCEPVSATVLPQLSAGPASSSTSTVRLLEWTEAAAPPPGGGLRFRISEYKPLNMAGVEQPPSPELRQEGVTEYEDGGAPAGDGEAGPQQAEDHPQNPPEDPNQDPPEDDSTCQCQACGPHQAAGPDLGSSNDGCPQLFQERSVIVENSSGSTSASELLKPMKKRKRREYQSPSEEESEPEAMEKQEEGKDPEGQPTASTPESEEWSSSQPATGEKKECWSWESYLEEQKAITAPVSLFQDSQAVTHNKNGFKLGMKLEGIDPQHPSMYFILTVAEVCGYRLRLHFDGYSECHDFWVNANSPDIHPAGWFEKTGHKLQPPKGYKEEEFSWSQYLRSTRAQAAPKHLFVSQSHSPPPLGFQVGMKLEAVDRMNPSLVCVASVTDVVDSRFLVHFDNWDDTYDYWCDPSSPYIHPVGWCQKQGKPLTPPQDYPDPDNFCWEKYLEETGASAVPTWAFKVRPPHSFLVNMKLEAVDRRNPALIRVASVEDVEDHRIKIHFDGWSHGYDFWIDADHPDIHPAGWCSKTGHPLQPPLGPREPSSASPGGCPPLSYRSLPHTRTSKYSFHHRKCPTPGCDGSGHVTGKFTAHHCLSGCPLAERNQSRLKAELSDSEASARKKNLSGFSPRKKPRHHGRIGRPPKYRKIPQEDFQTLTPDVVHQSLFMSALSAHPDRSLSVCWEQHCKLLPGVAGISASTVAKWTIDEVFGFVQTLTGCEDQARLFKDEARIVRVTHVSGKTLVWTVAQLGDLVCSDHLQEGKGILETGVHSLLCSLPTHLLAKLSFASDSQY
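AlphaScreen proximity signal between nickel-chelate acceptor and streptavidin donor beads (final 10 ug/mL) reports binding of 50 nM L3MBTL1 to 75 nM biotin-H3 K9me1 peptide; complex incubated with compounds 30 min at room temperature; cefsulodin titration as control.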
HP1b binding inh: blocks HP1-beta chromodomain binding to methylated histone tails | Potency, µM (highest dose often 114 µM), inactives show at the highest dose activity change, negative = inhibition, usual class: inhibitors | P83916 | AlphaScreen HP1-beta / biotin-H3K9me3 peptide binding | AID 540317 | 390,000 tested, 0.56% active; also: nearly all actives have a fitted effect of over 70% in size
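Compound inhibition of the preformed complex between 50 nM HP1-beta and 50 nM biotinylated H3K9me3 peptide was read by AlphaScreen. Buffer was PBS pH 7.4 with 0.01% Tween-20. Incubations ran 30 min at room temperature, with 10 ug/mL donor/acceptor beads.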
JMJD2A Tudor inh: inhibitors of human JMJD2A Tudor domain; 390,000 tested, 4.4% active; O75164; Potency, µM (series often up to 114 µM), inactives show at the highest dose activity change, negative = inhibition, usual class: inhibitors; AlphaScreen JMJD2A-Tudor / H3K4me3 peptide binding; also: % is scaled to controls: 0 for no effect and ±100 for the full control effect; nearly all actives have a fitted effect of over 50% in size
Starred values were filed as active, the others as inactive; [ ] = dose if it differs, or a comment. Calls follow the shape of the dose curve; as a rule, active = well fitted inhibition curve with a large enough effect; inconclusive = small, poorly fitted or top-dose-only effect; inactive = no such curve, though single readings can be large or run the other way. Potency is read from the fitted curve at half-maximal effect.

How did CC1CCN(S(=O)(=O)CCNC(=O)c2ccc3c(c2)OCO3)CC1 do in these assays?
G9a inh: -3%[0.501 µM]; BAZ2B block: -2%; L3MBTL1 block: 14%; HP1b binding inh: -11%; JMJD2A Tudor inh: -6%

What do the screens show for `N#Cc1c(N)sc2c1CCCCCC2`?
G9a inh: 18µM*; BAZ2B block: inconclusive; L3MBTL1 block: -12%; HP1b binding inh: inconclusive; JMJD2A Tudor inh: inconclusive

What do the screens show for `CCCn1c2ccccc2c2cnn(CC(=O)Nc3cc(OC)c(OC)c(OC)c3)c(=O)c21`?
G9a inh: -21%[59 µM]; BAZ2B block: 6%; HP1b binding inh: 31%; JMJD2A Tudor inh: -13%

What do the screens show for `O=C(O)CCn1cc(/C=C2\NC(=S)N(c3ccccc3)C2=O)c(-c2ccc(Br)cc2)n1`?
G9a inh: 20µM*; L3MBTL1 block: -6%; HP1b binding inh: 1%; JMJD2A Tudor inh: inconclusive

How did CCCC(=O)Nc1nnc(S(=O)(=O)N2CCCC2)s1 do in these assays?
BAZ2B block: -1%; L3MBTL1 block: 4%; HP1b binding inh: 48%; JMJD2A Tudor inh: -6%

How did CS(=O)(=O)c1ccc(C(=O)N2CC(=O)Nc3ccccc32)cc1 do in these assays?
G9a inh: 50µM*; BAZ2B block: -4%; HP1b binding inh: 25%; JMJD2A Tudor inh: 3%

What do the screens show for `COc1ccc(N2CCN(C(c3ccccc3OC)c3nnnn3Cc3ccco3)CC2)cc1` (stereo not drawn)?
G9a inh: inconclusive; BAZ2B block: 40µM*; HP1b binding inh: -47%; JMJD2A Tudor inh: 50µM*

How did C=CCc1cc(C)ccc1OCC(O)CN1CCN(c2ccccc2)CC1 (stereo not drawn) do in these assays?
G9a inh: inconclusive; BAZ2B block: 50µM*; L3MBTL1 block: 2%; HP1b binding inh: 40µM*; JMJD2A Tudor inh: 2.8µM*

How did O=C1CC(N2CCCCCC2)C(=O)N1c1ccc2c(c1)OCO2 (stereo not drawn) do in these assays?
G9a inh: inconclusive; BAZ2B block: -3%; HP1b binding inh: 34%; JMJD2A Tudor inh: -10%

How did CCN(CC)CCN1C(=O)C(O)=C(C(=O)c2cccs2)C1c1ccccn1 (stereo not drawn) do in these assays?
G9a inh: 32µM*; BAZ2B block: 50µM*; HP1b binding inh: 21%; JMJD2A Tudor inh: inconclusive

What do the screens show for `N#C/C(=C\c1ccc(O)c(O)c1)C(=O)Nc1ccccc1`?
G9a inh: 7.1µM*; BAZ2B block: 13µM*; L3MBTL1 block: -21%; HP1b binding inh: inconclusive; JMJD2A Tudor inh: inconclusive

What do the screens show for `Cc1cc(C)c(C)c(OCC(O)CN2CCN(c3ccccn3)CC2)c1` (stereo not drawn)?
G9a inh: 79µM*; BAZ2B block: inconclusive; HP1b binding inh: 19%; JMJD2A Tudor inh: -26%

What do the screens show for `COc1cc(C(C)=O)ccc1Oc1cc(NN2CCCCC2)c([N+](=O)[O-])cc1[N+](=O)[O-]`?
G9a inh: 28µM*; BAZ2B block: inconclusive; L3MBTL1 block: -13%; HP1b binding inh: -8%; JMJD2A Tudor inh: inconclusive

What do the screens show for `CN(c1ccccc1)S(=O)(=O)c1cccc(C(=O)Nc2nn[nH]n2)c1`?
BAZ2B block: inconclusive; L3MBTL1 block: 9%; HP1b binding inh: -16%; JMJD2A Tudor inh: inconclusive

Results for CCOC(=O)C1CCN(c2cc3c(cc2NC(=O)c2ccccc2Br)n(C)c(=O)n3C)CC1 ?
BAZ2B block: 50µM*; HP1b binding inh: 5%; JMJD2A Tudor inh: inconclusive

Results for CC(C)Oc1ccc(CNS(=O)(=O)c2ccc3c(c2)C(C)(C)C(=O)N3C)cc1 ?
G9a inh: 3%[59 µM]; BAZ2B block: 3%; HP1b binding inh: 27%; JMJD2A Tudor inh: 9%

How did CC(=O)c1cccc(NS(=O)(=O)c2ccc3[nH]c4c(c3c2)CCCCCC4)c1 do in these assays?
G9a inh: inconclusive; BAZ2B block: -27%; HP1b binding inh: 3%[57 µM]; JMJD2A Tudor inh: inconclusive

What do the screens show for `CCc1ccc(C2=NNC(=Nc3c(C)n(C)n(-c4ccccc4)c3=O)SC2)cc1`?
G9a inh: 25µM*; BAZ2B block: -33%; HP1b binding inh: -15%; JMJD2A Tudor inh: -25%

Results for O=C(Nc1cccc(Br)c1)c1ccc2nc(N3C(=O)CCC3=O)sc2c1 ?
G9a inh: inconclusive; BAZ2B block: -3%; L3MBTL1 block: -1%; HP1b binding inh: 10%; JMJD2A Tudor inh: -10%

How did Cc1cccc(CCNC(=O)c2nn(C)c3c2CSc2ccccc2-3)c1 do in these assays?
G9a inh: -28%[59 µM]; BAZ2B block: -11%; HP1b binding inh: 30%; JMJD2A Tudor inh: -8%

How did CCN1CCN(C2=C(NS(=O)(=O)c3ccc(C)cc3)C(=O)c3ccccc3C2=O)CC1 do in these assays?
G9a inh: 40µM*; BAZ2B block: inconclusive; HP1b binding inh: 6%; JMJD2A Tudor inh: -35%

How did CCOC(=O)CC(=O)CSc1ccc2nnc(-c3ccc(F)cc3)n2n1 do in these assays?
G9a inh: -6%; BAZ2B block: 6%; L3MBTL1 block: -6%; HP1b binding inh: 28%; JMJD2A Tudor inh: -3%

What do the screens show for `CCc1ccc(CN(Cc2ccco2)C(=O)c2ccc(C)cc2)cc1`?
G9a inh: 53%[59 µM]; BAZ2B block: 54%; HP1b binding inh: 86%; JMJD2A Tudor inh: 37%

How did COc1cccc(-c2cc(C(=O)Nc3cc(OC)c(OC)c(OC)c3)on2)c1 do in these assays?
G9a inh: -40%[59 µM]; BAZ2B block: -34%; HP1b binding inh: 1%; JMJD2A Tudor inh: inconclusive

How did COc1ccc(C2Nc3ccccc3C(=O)N2c2ccccc2)cc1COc1ccc(NC(C)=O)cc1 (stereo not drawn) do in these assays?
HP1b binding inh: 2%[57 µM]; JMJD2A Tudor inh: -15%[57.1 µM]

What do the screens show for `Cc1nnc(C)n1/N=C/c1cccs1`?
G9a inh: -37%[0.0925 µM]; BAZ2B block: 7%; L3MBTL1 block: 6%; HP1b binding inh: 27%; JMJD2A Tudor inh: -18%

Results for O=C(O)Cc1csc(Nc2cccc(Cl)c2)n1 ?
G9a inh: -14%[59 µM]; BAZ2B block: -37%; L3MBTL1 block: -10%; HP1b binding inh: 16%; JMJD2A Tudor inh: -24%

How did CSc1nnc(-c2cccc(NC(=S)NN)c2)o1 do in these assays?
G9a inh: 7.9µM*; BAZ2B block: inconclusive; HP1b binding inh: 12%; JMJD2A Tudor inh: -21%

What do the screens show for `O=C(C1=C(O)C(=O)N(CCN2CCOCC2)C1c1ccc(F)cc1)c1cccs1` (stereo not drawn)?
G9a inh: 71µM*; BAZ2B block: 10%; L3MBTL1 block: 10%; HP1b binding inh: 35%; JMJD2A Tudor inh: -9%

How did Cc1ccc(S(=O)(=O)c2nc(-c3ccco3)oc2NCC2CCCO2)cc1 (stereo not drawn) do in these assays?
G9a inh: 10µM*; BAZ2B block: -36%; L3MBTL1 block: 1%; HP1b binding inh: 26%; JMJD2A Tudor inh: -17%

Results for CCCCn1c(SCC(=O)N2CCC(C)CC2)nc2ccsc2c1=O ?
G9a inh: 1%; BAZ2B block: 0%; L3MBTL1 block: 9%; HP1b binding inh: 39%; JMJD2A Tudor inh: -1%
